For orientation: inhibition means the change of the read-out against control, counted positive when it falls.

Among the data in PubChem BioAssay AID624040 (The Scripps Research Institute Molecular Screening Center, 2012) are inhibition values, retold here.

The campaign covered roughly 360,000 compounds. About 2,100 (0.58%) were called active. Only a selection was taken, and actives are over-represented in it overall. Unmarked numbers belong to inactive results.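 The calls were made as follows: active = inhibition above a per-plate cutoff, the mean of that plate's test compounds plus 3 SD (cut at about 27% in these data); inactive = the rest.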

Chain of Muscarinic acetylcholine receptor M5 (Homo sapiens) (P08912 whole entry, looked up): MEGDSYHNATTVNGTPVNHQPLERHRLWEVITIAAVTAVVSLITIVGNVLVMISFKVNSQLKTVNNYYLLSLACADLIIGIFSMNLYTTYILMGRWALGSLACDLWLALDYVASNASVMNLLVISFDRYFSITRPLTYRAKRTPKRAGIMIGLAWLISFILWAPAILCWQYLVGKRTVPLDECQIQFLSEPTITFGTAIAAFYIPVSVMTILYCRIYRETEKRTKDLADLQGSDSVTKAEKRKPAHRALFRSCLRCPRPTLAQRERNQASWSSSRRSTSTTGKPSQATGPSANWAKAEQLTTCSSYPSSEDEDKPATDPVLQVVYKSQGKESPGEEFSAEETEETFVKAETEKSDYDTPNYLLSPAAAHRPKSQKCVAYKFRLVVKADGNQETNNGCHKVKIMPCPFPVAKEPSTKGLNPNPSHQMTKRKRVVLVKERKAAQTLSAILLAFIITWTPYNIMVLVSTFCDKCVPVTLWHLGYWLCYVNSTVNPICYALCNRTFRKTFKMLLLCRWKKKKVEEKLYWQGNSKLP

The experiment concerns the target Muscarinic acetylcholine receptor M5 (Homo sapiens) (UniProt P08912). Description: CHRM5 blockers of acetylcholine calcium response – CHO cells, Fluo-8 calcium fluorescence, primary screen (AID 624040).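 Also: 0% = acetylcholine EC80 with DMSO and 100% = DMSO without agonist.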 Conditions: CHO-hM5 cells, ACh EC80, at 3 µM, hits give high values.
With `N#CC1(Nc2ccc(-c3ccc(Cl)cc3)cc2)CCCC1`, the inhibition was 16.1%. Turning to `CCOc1ccc(CCN2C(=S)N([C@@H](CC(C)C)CN3CCC[C@@H]3CN3C(=S)NC[C@@H]3Cc3ccc(O)cc3)C[C@@H]2Cc2ccc(O)cc2)cc1`, the inhibition was 0.29%. Regarding `COc1cccc(COC(=O)C2CCN(S(=O)(=O)c3ccc(Cl)cc3)CC2)c1OC`, the inhibition is 10.6%. For `COc1cccc(CNC(=O)CCC2CCCN(C(=O)c3cc(C)[nH]n3)C2)c1` (stereo unspecified), the inhibition is 32.7% (active). As for `N#CC1(Nc2ccc3c4c(cccc24)CC3)CCCCC1`, the inhibition was 40.5% (active). On to `COc1ccccc1CNc1nc(Nc2ccccc2Cl)c2sccc2n1`, for which the inhibition is 11.1%.

Consider `CCN(CC)C(=O)C1CCCN(Cc2cccc(Cl)c2)C1` (stereo unspecified), for which the inhibition was 2.81%. `COc1ccc(NC(=O)CC2C(=O)NC3CCCCC3N2C(=O)c2ccc(F)cc2)cc1` (stereo unspecified): the inhibition was 23.2%. As for `CC[C@]12c3[nH]c4ccc(Cl)cc4c3CCN1C(=O)[C@@H](CC(=O)NCCCOC)C[C@@H]2C(=O)N1CCN(C(=O)C2CC2)CC1`, the inhibition is 0.99%. Take `Cc1ccc(CNC(=O)CCNS(=O)(=O)c2ccc(Br)s2)cc1`: the inhibition was -7.85%. As to `O=C(OCc1nnc(-c2ccccc2)o1)c1cc(=O)[nH]c2ccccc12`, the inhibition is 6.31%.

As to `C/C(CC(O)(/C=N/O)c1ccccc1)=N\O` (stereo unspecified), the inhibition was -4.45%. Next, `Cc1cc(C)c(S(=O)(=O)N2CCCC2CNC(=O)c2ccc3c(c2)OCO3)c(C)c1` (stereo unspecified): 10.3%. Then `O=C(CCl)Nc1ccc(Sc2ccc(NC(=O)CCl)cc2)cc1`, with 2.24%.

Consider `O=C(CSc1nn(-c2ccc(F)cc2)c(=S)s1)NC1CCS(=O)(=O)C1` (stereo unspecified), for which the inhibition is 2.55%.

Regarding `CC(C)C(=O)Nc1nnc(Sc2ccc(N(C)C)cc2)s1`, the inhibition was -0.86%. Take `CCCCOC(=O)c1ccc(NC(c2ccc(C)cc2)P(=O)(OC)OC)cc1` (stereo unspecified): the inhibition was 8.39%. Consider `CCc1ccc(-c2cc(C)no2)cc1S(=O)(=O)NCCc1ccc(S(N)(=O)=O)cc1`, for which the inhibition is -7.03%. With `COc1ccccc1NC(=S)N1CCN(C(c2ccccc2)c2ccccc2)CC1`, the inhibition is 32.8% (active).

For `CSCCC(NS(=O)(=O)c1ccc(C)cc1)C(=O)NCCc1c[nH]c2ccccc12` (stereo unspecified), the inhibition was 2.39%. In the case of `CCCN(CCc1ccccc1)C1CCc2c(O)cccc2C1` (stereo unspecified), the inhibition is 2.43%. Turning to `O=C(CSc1nc(-c2ccccc2)cs1)Nc1cccc([N+](=O)[O-])c1`, the inhibition is 14.8%.

Consider `O=C(Oc1ccc(-c2nnco2)cc1)c1ccc(F)c(S(=O)(=O)N2CCOCC2)c1`, for which the inhibition was 27.2% (active).

Consider `O=C(COC(=O)c1cccnc1Cl)Nc1ccc(S(=O)(=O)N2CCOCC2)cc1`, for which the inhibition was 13.3%.

With `Clc1ccc(C[n+]2cc(-c3ccc(Cl)cc3)n3c2CCC3)cc1`, the inhibition was 32.4% (active). Next, `Cc1ccc(-c2noc(CNC(=O)c3ccoc3C)n2)cc1`: 12.7%. Turning to `CN(C)CC/C=C1\c2ccccc2CSc2ccccc21`, the inhibition was 99.1% (active). As to `CCC1CCC/C1=N\NC(=O)c1ccc(Cl)cc1` (stereo unspecified), the inhibition was 27.5% (active). `COc1ccc(NC(=O)/C(Cl)=C(/Cl)S(=O)Cc2ccc(C)cc2)cn1` (stereo unspecified): the inhibition is 34.9% (active).

For `COC(C[C@H](O)CC(=O)COCc1ccccc1)OC`, the inhibition was 2.21%. As for `CCn1c(CNC(=O)c2cc(OC)c(OC)c(OC)c2)cc2cc(C)ccc21`, the inhibition is 48% (active). For `C=CCSc1nsc(NC(=O)Nc2cccc(C(C)=O)c2)n1`, the inhibition is 21.8%. `Cc1cc(Br)ccc1NC(=O)c1sc2ncn(CC(=O)N3CCN(c4ccccn4)CC3)c(=O)c2c1C`: the inhibition is -9.8%.

With `CC(C)(C)NC(=O)NC(=O)COC(=O)CCC1CCCCC1`, the inhibition is -5.64%. Turning to `COc1ccc(CCNc2nc(C)cc(C)n2)cc1OC`, the inhibition was 1.9%. Turning to `CC(CN1CCCCC1)c1ccccc1` (stereo unspecified), the inhibition is 2.28%. In the case of `Cc1cc(-c2ccc(S(=O)(=O)N3CCc4ccccc4C3)s2)on1`, the inhibition is 5.38%. For the compound `N#CCc1ccc(NC(=O)c2ccccc2C(=O)Nc2ccc(CC#N)cc2)cc1`, the inhibition was 2.31%. Regarding `Cc1ccccc1NS(=O)(=O)CCCCC(Cl)(Cl)Cl`, the inhibition is 3.5%. For `CCC(=O)c1ccc(N2CCN(C(=O)c3cc([N+](=O)[O-])ccc3F)CC2)c(F)c1`, the inhibition was 17.6%.

Take `Cc1nc(C)c(C(=O)N(c2ccc(C)c(C)c2)C(C(=O)NCc2ccco2)c2ccccc2)s1` (stereo unspecified): the inhibition is 2.62%. In the case of `CCO[C@H]1OC(C(=O)O)=C[C@@H](C2CCCCC2)[C@@H]1CCCO`, the inhibition was 9.63%.

Regarding `O=C(O)C(c1ccccc1)C1(O)CCCCC1` (stereo unspecified), the inhibition is -13.2%.

Consider `CCN1/C(=C\c2ccc3ccccc3[n+]2CC)Sc2cc(C)ccc21`, for which the inhibition was 48.1% (active). Take `CCCC(=O)N1CCC1(C)C(=O)Nc1ccc(-n2cncn2)cc1` (stereo unspecified): the inhibition was -3.91%. With `CC1CN(c2nc(-c3ccccc3)nnc2-c2ccccc2)CC(C)O1` (stereo unspecified), the inhibition was 0.03%.

For `O=S(=O)(Nc1ccc(OC(F)(F)F)cc1)c1cccc2nonc12`, the inhibition is 3.29%. In the case of `CSCCC(NC(=O)COc1ccccc1)C(=O)Nc1ccc(C)cc1` (stereo unspecified), the inhibition was 0.42%. Next, `O=C(NCc1ccccc1CN1CCCC1)C1CCN(S(=O)(=O)c2ccc(Cl)cc2)CC1`: 1.2%; `Cc1nc(CN(C)C(=O)CC2C(=O)NCCN2Cc2ccc(F)cc2)cs1` (stereo unspecified): -22.7%.

Take `N#C/C(=C\c1ccc(N2CCOCC2)o1)C(=O)N1CCOCC1`: the inhibition was 0.08%. Regarding `c1ccc(C(=NNc2nc3ccccc3s2)c2ccccn2)cc1`, the inhibition was 53.7% (active).

As for `O=C(CC(O)(C(F)(F)F)C(F)(F)F)Nc1ccc(Cl)c(Cl)c1`, the inhibition is 17.8%. Consider `O=C(NCC1(N2CCCCC2)CCCCC1)c1ccc(NS(=O)(=O)c2ccc(F)cc2)cc1`, for which the inhibition was 6.39%. `COC(=O)c1ccccc1NC(=O)CN(Cc1ccc(Cl)cc1)S(C)(=O)=O`: the inhibition was 5.2%. `O=C(c1cc(COc2c(F)cccc2F)on1)N1CCSCC1`: the inhibition was -3.86%. For the compound `O=C(c1ccccc1)C(O)(CN1CCCCC1)c1ccccc1` (stereo unspecified), the inhibition is 8.34%. In the case of `CCCCCC1CCC(c2nnc(SCC(C)=O)o2)CC1` (stereo unspecified), the inhibition was -0.26%. Turning to `CCC(C)(C)NC(=O)c1cc([N+](=O)[O-])ccc1N1CCCCC1`, the inhibition was 6.53%.

For `CC(C)(C)NCc1cc(Br)ccc1OC1CCCC1`, the inhibition is -2.57%. Consider `COc1ccc(S(=O)(=O)NCCCCOc2ccc(Cl)cc2)cc1`, for which the inhibition was 32.2% (active).

Turning to `O=S1(=O)CC/C(=N\Nc2ccc(F)cc2)c2ccsc21`, the inhibition is -3.05%.

`FC(F)Oc1ccccc1NC(=S)Nc1cccc(Cl)c1Cl`: the inhibition is -7.36%.

Consider `CCCCCC(O)(CCN1CCCCC1)c1ccccc1` (stereo unspecified), for which the inhibition is 98.2% (active). On to `NC1=NC[C@@H](Cc2ccc(O)cc2)N1CC1CCCCC1`, for which the inhibition is 9.28%. For `Cc1cccc(C)c1NC(=O)C(c1ccc(C(F)(F)F)cc1)n1c(=O)c(-c2ccco2)nc2ccccc21` (stereo unspecified), the inhibition was -5.75%. In the case of `CCN(CC)CCC(c1ccc2c(c1)OCO2)c1c(OC)cc(OC)c2c(-c3ccccc3)cc(=O)oc12` (stereo unspecified), the inhibition is 7.48%. In the case of `CCCCn1nnnc1C(c1ccccc1)N1CCN(c2ccccc2OC)CC1` (stereo unspecified), the inhibition was 2.03%. `Cc1ccc(-c2cnc(C(O)c3cccc(C)c3C)[nH]2)cc1` (stereo unspecified): the inhibition was -3.72%. Take `COCCn1c(C)cc(C(=O)CSc2nc3ccccc3c(=O)n2C(C)COC)c1C` (stereo unspecified): the inhibition is 9.46%. `CCCn1nc(NC(=O)C(C)C)c2cc3cc(OC)ccc3nc21`: the inhibition was 14.6%.

Regarding `O=C1CS(=O)CN1c1ccc(Oc2ccccc2)cc1` (stereo unspecified), the inhibition was -0.11%.

Turning to `CC(C)(C)c1cc2cccnc2n1Cc1cccc(F)c1`, the inhibition was -7.37%.

Turning to `CCOc1ccc(CN2CCNC(=O)C2CC(=O)NCCCC2CCCC2)cc1` (stereo unspecified), the inhibition was 9.04%. Then `O=C(CCc1ccc(S(=O)(=O)N2CCOCC2)cc1)NN=C1CCCCCCC1`, with -2.08%; and `COc1cccc(OCC(=O)NCCS(=O)(=O)N2CCN(c3ccccc3)CC2)c1`, with -6.65%; and `CC(C)N(Cc1nc(-c2ccc3c(c2)OCO3)no1)CC1CCC(=O)N1` (stereo unspecified), with 16%.

`OC[C@@H]1CN(Cc2ccc(F)cc2)C[C@H](n2cnc3c(NC4CCCC4)ncnc32)O1`: the inhibition was 4.45%. On to `OC[C@@H]1CN(C2CCCC2)C[C@H](n2cnc3c(NC4CCC4)ncnc32)O1`, for which the inhibition is 9.41%. Next, `OC[C@@H]1CN(Cc2ccc(-c3ccccc3)cc2)C[C@H](n2cnc3c(NC4CCCC4)ncnc32)O1`: 31.4% (active); `O=C(NNC(=S)Nc1ccccc1)c1cccc(S(=O)(=O)N2CCOCC2)c1`: -3.26%. Then `Cc1ccc(C(=O)NCC(=O)OCC(=O)NC2CCCCCCC2)cc1`, with 7.24%; and `COCCn1c(SCC(=O)Nc2ccccc2F)nc2c(c1=O)SCC2`, with -1.26%; and `Cc1cccc(CSc2nc3c(c(=O)n2C)SCC3)c1`, with 36.1% (active). `COCCn1c(SCC(=O)Nc2ccc(F)cc2F)nc2c(c1=O)SCC2`: the inhibition was -2.37%. With `CN(CCCNC(=O)CN1C(=O)CC(C)(C)S(=O)(=O)c2ccccc21)C1CCCCC1`, the inhibition is 3.09%. `CC1(C)C2CC=C(/C=N/NC(=O)C3CC3)C1C2` (stereo unspecified): the inhibition is -4.33%. Next, `COc1cc(C(=O)N2CCN(S(=O)(=O)c3ccc(C(C)C)cc3)CC2)ccc1OCC(=O)N1CCOCC1`: -6.27%; `C=C(C)c1cccc(C(C)(C)NC(=O)NC2CCCC2)c1`: -4.91%. For `C=C(C)c1cccc(C(C)(C)NC(=O)NCCN(CC)CC)c1`, the inhibition was 52.3% (active). For `C=C(C)c1cccc(C(C)(C)NC(=O)N2CCN(c3ncccn3)CC2)c1`, the inhibition was 4.22%.
